Screens as filed in PubChem BioAssay.
Compounds with a hit are over-represented: about 5.5% of the library has one in this group of screens.
uPA generation: blocks generation of uPA at the cell surface. Potency, µM (doses to about 38.3 µM), inactives show top-dose activity change, negative = inhibition, actives largely listed as inhibitors. 330,000 compounds, 0.31% hits. cell surface uPA generation assay, qHTS. AID 540303; active = well fitted inhibition curve with a large enough effect; inconclusive = small, poorly fitted or top-dose-only effect; inactive = no such curve, though single readings can be large or run the other way; tested in mouse RAW 264.7 cells; note: % is set by controls: 0 for no effect and ±100 for the full control effect; nearly all actives have a fitted effect of over 55% in size
a7 integrin act: activates integrin-mediated alleviation for muscular dystrophy; Potency, µM (titrated, usually from 38.3 µM), for the others: at the highest dose activation, hits mostly activators; alpha7betagal myoblasts, beta-gal FDG fluorescence, 48 h; 350,000 compounds, 0.064% hits;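 note: 100% = response of the positive control SU9516; nearly all actives have a fitted effect of over 60% in size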
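Alpha7betagal+/- myoblasts (passage 13) were plated 16-24 hr, then exposed to compounds (1:260 dilution of DMSO stock) for 48 hours at 37C. After MPER lysis, β-galactosidase reporter activity was read as FDG fluorescence (ex 480/em 540) after 30 minutes.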
RORg inh: inhibitors of mouse ROR gamma transcriptional activity; P51450; Drosophila S2 Gal4-RORgamma UAS-luciferase reporter, 20 h; Potency, µM (highest dose often 53.6 µM), without a hit: at the highest dose activity change, negative = inhibition, most hits filed as inhibitors; 310,000 compounds, 5.4% hits; AID 2551; note: % is set by controls: 0 for no effect and ±100 for the full control effect; nearly all actives have a fitted effect of over 60% in size
Target sequence (P51450 whole entry, looked up, the tested form may be a part): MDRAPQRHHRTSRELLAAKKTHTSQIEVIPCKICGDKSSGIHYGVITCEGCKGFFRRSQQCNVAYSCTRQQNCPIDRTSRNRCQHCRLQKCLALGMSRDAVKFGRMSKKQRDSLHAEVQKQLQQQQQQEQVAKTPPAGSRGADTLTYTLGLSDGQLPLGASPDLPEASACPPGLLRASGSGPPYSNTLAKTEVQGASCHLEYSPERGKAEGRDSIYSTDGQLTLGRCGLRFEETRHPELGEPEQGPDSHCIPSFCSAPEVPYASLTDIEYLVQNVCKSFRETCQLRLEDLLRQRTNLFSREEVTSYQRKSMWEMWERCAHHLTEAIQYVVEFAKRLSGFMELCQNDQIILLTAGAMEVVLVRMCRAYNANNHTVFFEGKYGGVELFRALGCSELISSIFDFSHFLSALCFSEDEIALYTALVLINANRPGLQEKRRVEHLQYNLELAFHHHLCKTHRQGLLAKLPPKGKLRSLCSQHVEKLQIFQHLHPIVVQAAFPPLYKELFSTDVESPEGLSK
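ROR gamma transcriptional activity was tracked as Gal4-UAS luciferase output in stably transfected Drosophila Schneider cells, with compound added 1 hr before 700 uM copper sulfate induction and a 20 hr ambient-temperature incubation.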
Mito fusion act: blocks mitochondrial division or promotes mitochondrial fusion; S. cerevisiae fusion-defective mutant growth rescue, CellTiterGlo 48 h; Potency, µM (top dose mostly 46.1 µM), inactives show at the highest dose growth rescue (activation), most hits filed as activators; 320,000 compounds, 0.23% hits; note: % of control where 0% means no effect; nearly all actives have a fitted effect of over 45% in size
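Yeast fusion mutant, YPEG (non-fermentable carbon), compound, 48 h at 37C non-permissive; CellTiterGlo added, 10 min RT, luminescence read. Rescued growth = division inhibition.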
BCR signal inh: chronic active BCR signaling inhibition | ABC-DLBCL IkBa-CBG/CBR reporter, luminescence ratio, 4 h | Potency, µM (top dose mostly 46.1 µM), without a hit: top-dose activity change, negative = inhibition, hits mostly inhibitors | 340,000 compounds, 0.05% hits | AID 493014; active = well fitted inhibition curve with a large enough effect in the signal ratio, with a control signal flat, not every such curve was filed as active; inconclusive = small, poorly fitted or top-dose-only effect, or effect the other way, or a change in a side signal; the % refers to the signal ratio;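 note: plate controls were basal doxycycline-induced cells for no effect and cells given 10 µM MG132 for full effect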
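Doxycycline induced both beetle luciferases in TMD8 lymphoma cells; IKK-driven degradation limits the IkappaBalpha-fused green signal, while red luminescence normalises for cell number and nonspecific effects. Compounds tested up to 46 uM, 4 hrs.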
Gal4-VP16 FLuc: inhibits Gal4-VP16 luciferase reporter, ROR gamma counter-screen | AID 2546 | Potency, µM (highest dose often 53.6 µM), for the others: at the top dose activity, negative = inhibition, most hits filed as inhibitors | 310,000 compounds, 3.5% hits | Drosophila S2 Gal4-VP16 UAS-luciferase, luminescence, 20 h;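 note: Gal4-VP16 expression switched on by copper sulfate through the metallothionein promoter; % is set by controls: 0 for no effect and ±100 for the full control effect; nearly all actives have a fitted effect of over 50% in size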
Starred values were filed as active, the others as inactive; ? = inconclusive; . = no result given; [ ] = another dose, or the depositor's remark. Unless noted, calls come from the whole dose curve; as a rule, active = well fitted curve in the direction sought with a large enough effect; inconclusive = small, poorly fitted or top-dose-only effect, or another doubt; inactive = no such curve, though single readings can be large; an effect the other way counts as inactive or inconclusive. Potency is the fitted concentration of half-maximal effect.

SMILES	uPA generation	a7 integrin act	RORg inh	Mito fusion act	BCR signal inh	Gal4-VP16 FLuc
Cc1cccc(NC(=O)C(=O)NCc2ccc3c(c2)OCO3)c1C	0.5%	14.4%	-23.2%	-2.9%	3.5%	-18.5%
O=C(Nc1ccc(NC(=O)c2cccs2)c(Cl)c1)c1ccco1	1.6%	-16.6%	-19.6%	5.3%	?	-13.6%
CC(C)Sc1nnc(CNC(=O)C23CC4CC(CC(C4)C2)C3)n1Cc1ccccc1	-1.1%	-1.2%	-39.7%	-5.4%	?	-8.4%
COc1ccc(CCNC(=O)c2ccc(CS(=O)Cc3ccc(Cl)cc3)o2)cc1OC (stereo not given)	-3.0%	-6.9%	6.8%	-6.6%	?	-9.2%
CCc1cc(-c2n[nH]c(=S)n2CC)cs1	-1.9%	-0.2%	?	-9.1%	?	10µM*
O=C(O)COc1ccc(Oc2ccccc2)cc1	8.8%	22.0%	?	0.4%	9.6%	12.6µM*
COc1cc(NC(=S)N2c3ccccc3CC2C)cc(OC)c1 (stereo not given)	0.6%	-7.6%	8.91µM*	-10.8%	-12.8%	17.8µM*
CC(=O)c1cccc(NC(=S)N2CCC(Cc3ccccc3)CC2)c1	-0.8%	11.7%	14.1µM*	?	-4.3%	-70.8%
CCSC1(SCC)N=C(N)C2(C#N)C(c3ccc(OC)c(OC)c3OC)C12C#N (stereo not given)	-15.6%	-64.1%	11.2µM*	-1.6%	?	2.51µM*
Cc1cc(N)c2ccccc2[n+]1CCCCCCCCCC[n+]1c(C)cc(N)c2ccccc21	.	.	?	2.59µM*	.	?
COC(=O)c1ccc2nc(Nc3nc4c(F)cc(F)cc4s3)sc2c1	1.7%	16.3%	0.316µM*	2.4%	?	1.12µM*
Cc1cccnc1NC(=O)c1cccc(S(=O)(=O)N2CCCc3ccccc32)c1	1.6%	5.9%	11.2µM*	3.5%	0.3%	?
S=C(NCC1CCCO1)Nc1ccc(Cl)cc1Cl (stereo not given)	-0.1%	-11.8%	15.8µM*	-7.3%	-0.9%	?
N/C(=N\OC(=O)c1ccncc1)c1cccc([N+](=O)[O-])c1	0.5%	-4.4%	7.1%	3.2%	4.5%	-1.0%
CCC(C)C(=O)Nc1nc2ccc(OC)cc2s1 (stereo not given)	-2.1%	1.3%	-1.7%	5.6%	?	-16.4%
CCc1nn(C(CC)C(=O)NCc2cccc(OC)c2)c(=O)c2cc3occc3n12 (stereo not given)	6.1%	-0.3%	0.1%	?	4.5%	17.7%
CCC(=O)Nc1cc(SCCO)cc([N+](=O)[O-])c1	5.2%	31.7%	?	3.7%	4.6%	-0.2%
CN(C)S(=O)(=O)c1ccc(C(=O)Nc2nnc(-c3ccc4c(c3)CCCC4)o2)cc1	4.47µM*	9.7%	0.126µM*	22.0%	11.2%	0.0891µM*
Cc1cc(C(=O)NC2CCCc3c2cnn3-c2cccc(C)c2C)n(C)n1 (stereo not given)	-14.2%	-62.7%	?	1.7%	1.4%	2.24µM*
BrC(=C\c1ccccc1)/C=N/Nc1nc2ccccc2[nH]1	-6.0%	10.0%	3.16µM*	?	?	5.01µM*
COc1ccc(N2CCN(CCCn3c(=S)[nH]c4ccccc4c3=O)CC2)cc1	-19.2%	5.0%	6.31µM*	-21.4%	0.8%	?
COC(=O)c1sccc1-c1ccc(/C=N/OC(=O)c2cccs2)o1	3.7%	37.7%	-16.6%	3.7%	-19.5%	-5.0%
COCCC(=O)N1CCc2c([nH]c3ccccc23)C1C(C)(C)C (stereo not given)	-1.8%	-19.7%	-0.5%	-4.4%	?	3.5%
COc1cccc(NC(=O)Cc2ccccc2)c1	?	9.3%	?	2.3%	0.1%	8.6%
COc1ccc(Cc2cnc(N)nc2N)cc1OC	.	.	3.6%	.	.	0.1%
SMILES	uPA generation	a7 integrin act	RORg inh	Mito fusion act	BCR signal inh	Gal4-VP16 FLuc
O=C1N/C(=N\N=C\c2cccs2)SC1Cc1ccc(Cl)c(Cl)c1 (stereo not given)	9.4%	18.6%	0.447µM*	-4.7%	?	0.708µM*
O=C(c1csnn1)N1CCC2(CCN(Cc3cc(C(F)(F)F)cc(C(F)(F)F)c3)CC2)CC1	.	.	-8.9%	.	.	2.3%
Cc1ccc(NC2Sc3ccccc3NC2=O)cc1 (stereo not given)	-0.5%	-18.8%	11.2µM*	10.5%	?	?
CCOC(=O)CSc1nc2ccc(N3CCOCC3)cc2c(=O)n1Cc1ccccc1	-4.4%	-29.0%	12.6µM*	4.2%	-9.8%	?
CC(C)(C)c1cc(C(c2cccnc2)N2CCN(CCO)CC2)cc(C(C)(C)C)c1O (stereo not given)	?	-58.4%	12.6µM*	-19.0%	?	17.8µM*
CCCCOC(=O)c1ccc(NC(=S)NC(=O)c2c(Cl)cnn2CC)cc1	1.5%	-8.0%	7.08µM*	-0.7%	?	17.8µM*
Cc1ccc(NC(=O)/C=C2\NC(=O)CS2)cc1	-2.2%	-0.5%	?	2.5%	?	-5.8%
Cc1ccc(NC2CCCN(C(=O)c3ccc(F)cc3)C2)cc1C (stereo not given)	-2.9%	-32.9%	2.7%	1.8%	-0.4%	4.4%
CCN(CC)c1ccc(/C=C(\C#N)c2ccccn2)cc1	-16.4%	-47.2%	6.31µM*	11.0%	?	7.08µM*
O=[N+]([O-])c1ccc(O)c(-c2nc(-c3ccccc3)c(-c3cccs3)[nH]2)c1	-14.7%	17.8%	-89.0%	-15.4%	5.0%	11.2µM*
COc1cc(Cl)c(S(=O)(=O)NCCCn2ccnc2)cc1Cl	-2.1%	25.1%	-9.2%[1.91 µM]	4.1%	-2.6%	5.2%
CC(C)(C)OC(=O)[C@H](Cc1ccccc1)NC(=O)c1nc[nH]c1C(=O)NC1CCN(C(=O)OC(C)(C)C)CC1	-4.0%	-42.0%	5.01µM*	5.5%	?	7.08µM*
O=P(O)(O)C(O)(Cc1cccnc1)P(=O)(O)O	.	.	-9.4%[10 µM]	.	.	-1.0%
O=C(Nc1ccc(-c2cccc(F)c2)cc1)C1CCCN(Cc2ccccn2)C1 (stereo not given)	?	-41.6%	12.6µM*	-1.1%	?	11.2µM*
